Laboratory results taken from PubChem BioAssay (NCATS).
Results filed as inconclusive are left out. Calls of active or inactive are those of the source. Unless noted, calls follow the shape of the dose curve; as a rule, active = well fitted inhibition curve with a large enough effect; inconclusive = small, poorly fitted or top-dose-only effect; inactive = flat fitted curve, though single readings scatter.

Experiments:
CP250 = assay: qHTS profiling for inhibitors of Plasmodium falciparum proliferation (AID 504749);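 also: 0% = DMSO vehicle and full inhibition = artemisinin control; nearly all actives have a fitted effect of over 60% in size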; settings: P. falciparum in erythrocytes, SYBR Green DNA, 72 h; series mostly up to 28.7 µM
In short: (§1)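 Parasite proliferation within erythrocytes, 72 h exposure. Endpoint: SYBR Green I fluorescence after overnight lysis at room temperature. Controls: 0.29 uM artemisinin, DMSO.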

CP252 = assay: as above; settings: P. falciparum in erythrocytes, SYBR Green DNA, 72 h; series mostly up to 28.7 µM
In short: as §1

CP256 = assay: as above; settings: P. falciparum in erythrocytes, SYBR Green DNA, 72 h; series mostly up to 28.7 µM
In short: as §1

CP260 = assay: as above; settings: P. falciparum in erythrocytes, SYBR Green DNA, 72 h; series mostly up to 28.7 µM
In short: as §1

CP262 = assay: as above; settings: P. falciparum in erythrocytes, SYBR Green DNA, 72 h; series mostly up to 28.7 µM
In short: as §1

CP265 = assay: as above; settings: P. falciparum in erythrocytes, SYBR Green DNA, 72 h; series mostly up to 28.7 µM
In short: as §1

CP266 = assay: as above; settings: P. falciparum in erythrocytes, SYBR Green DNA, 72 h; series mostly up to 28.7 µM
In short: as §1

CP268 = assay: as above; settings: P. falciparum in erythrocytes, SYBR Green DNA, 72 h; series mostly up to 28.7 µM
In short: as §1

CP269 = assay: as above; settings: P. falciparum in erythrocytes, SYBR Green DNA, 72 h; series mostly up to 28.7 µM
In short: as §1

CP286 = assay: as above; settings: P. falciparum in erythrocytes, SYBR Green DNA, 72 h; series mostly up to 28.7 µM
In short: as §1

CP291 = assay: as above; settings: P. falciparum in erythrocytes, SYBR Green DNA, 72 h; series mostly up to 28.7 µM
In short: as §1

CP297 = assay: as above; settings: P. falciparum in erythrocytes, SYBR Green DNA, 72 h; series mostly up to 28.7 µM
In short: as §1

CP305 = assay: as above; settings: P. falciparum in erythrocytes, SYBR Green DNA, 72 h; series mostly up to 28.7 µM
In short: as §1

CP315 = assay: as above; settings: P. falciparum in erythrocytes, SYBR Green DNA, 72 h; series mostly up to 28.7 µM
In short: as §1

CP325 = assay: as above; settings: P. falciparum in erythrocytes, SYBR Green DNA, 72 h; series mostly up to 28.7 µM
In short: as §1

CP329 = assay: as above; settings: P. falciparum in erythrocytes, SYBR Green DNA, 72 h; series mostly up to 28.7 µM
In short: as §1

DIV14 = assay: as above; settings: P. falciparum in erythrocytes, SYBR Green DNA, 72 h; series mostly up to 28.7 µM
In short: as §1

DIV30 = assay: as above; settings: P. falciparum in erythrocytes, SYBR Green DNA, 72 h; series mostly up to 28.7 µM
In short: as §1

Dd2 = assay: as above; settings: P. falciparum in erythrocytes, SYBR Green DNA, 72 h; series mostly up to 28.7 µM
In short: as §1

ECU = assay: as above; settings: P. falciparum in erythrocytes, SYBR Green DNA, 72 h; series mostly up to 28.7 µM
In short: as §1

FAB9 = assay: as above; settings: P. falciparum in erythrocytes, SYBR Green DNA, 72 h; series mostly up to 28.7 µM
In short: as §1

GB4 = assay: as above; settings: P. falciparum in erythrocytes, SYBR Green DNA, 72 h; series mostly up to 28.7 µM
In short: as §1

HB3 = assay: as above; settings: P. falciparum in erythrocytes, SYBR Green DNA, 72 h; series mostly up to 28.7 µM
In short: as §1

ICS = assay: as above; settings: P. falciparum in erythrocytes, SYBR Green DNA, 72 h; series mostly up to 28.7 µM
In short: as §1

JCK = assay: as above; settings: P. falciparum in erythrocytes, SYBR Green DNA, 72 h; series mostly up to 28.7 µM
In short: as §1

N140 = assay: as above; settings: P. falciparum in erythrocytes, SYBR Green DNA, 72 h; series mostly up to 28.7 µM
In short: as §1

P93_24 = assay: as above; settings: P. falciparum in erythrocytes, SYBR Green DNA, 72 h; series mostly up to 28.7 µM
In short: as §1

P94_40 = assay: as above; settings: P. falciparum in erythrocytes, SYBR Green DNA, 72 h; series mostly up to 28.7 µM
In short: as §1

PAD = assay: as above; settings: P. falciparum in erythrocytes, SYBR Green DNA, 72 h; series mostly up to 28.7 µM
In short: as §1

PC15 = assay: as above; settings: P. falciparum in erythrocytes, SYBR Green DNA, 72 h; series mostly up to 28.7 µM
In short: as §1

PC26 = assay: as above; settings: P. falciparum in erythrocytes, SYBR Green DNA, 72 h; series mostly up to 28.7 µM
In short: as §1

PC49 = assay: as above; settings: P. falciparum in erythrocytes, SYBR Green DNA, 72 h; series mostly up to 28.7 µM
In short: as §1

SC27B = assay: as above; settings: P. falciparum in erythrocytes, SYBR Green DNA, 72 h; series mostly up to 28.7 µM
In short: as §1

TAB109 = assay: as above; settings: P. falciparum in erythrocytes, SYBR Green DNA, 72 h; series mostly up to 28.7 µM
In short: as §1

TAB113 = assay: as above; settings: P. falciparum in erythrocytes, SYBR Green DNA, 72 h; series mostly up to 28.7 µM
In short: as §1

TAB165 = assay: as above; settings: P. falciparum in erythrocytes, SYBR Green DNA, 72 h; series mostly up to 28.7 µM
In short: as §1

W2 = assay: as above; settings: P. falciparum in erythrocytes, SYBR Green DNA, 72 h; series mostly up to 28.7 µM
In short: as §1

[1] = target: Nuclear receptor subfamily 1 group I member 2 (Rattus norvegicus) (UniProt Q9R1A7); assay: qHTS assay for small molecule activators of the rat pregnane X receptor (rPXR) signaling pathway (AID 651751; call rule not given here; also: 0% is about no effect); settings: rPXR reporter cells, luciferase (One-Glo), 24 h
Sequence of Nuclear receptor subfamily 1 group I member 2 (Rattus norvegicus) (Q9R1A7 whole entry, looked up): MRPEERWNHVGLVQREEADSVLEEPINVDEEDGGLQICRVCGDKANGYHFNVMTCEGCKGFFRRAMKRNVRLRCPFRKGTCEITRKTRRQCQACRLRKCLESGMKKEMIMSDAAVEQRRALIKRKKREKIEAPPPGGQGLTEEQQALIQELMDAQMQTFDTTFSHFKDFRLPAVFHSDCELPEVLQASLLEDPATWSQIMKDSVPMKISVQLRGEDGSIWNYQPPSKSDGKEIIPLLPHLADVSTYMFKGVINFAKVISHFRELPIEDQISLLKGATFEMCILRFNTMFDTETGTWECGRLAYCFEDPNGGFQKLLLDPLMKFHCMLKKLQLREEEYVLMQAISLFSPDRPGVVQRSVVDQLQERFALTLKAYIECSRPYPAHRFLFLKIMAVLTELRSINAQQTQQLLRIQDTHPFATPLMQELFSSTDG

[2] = qHTS assay for small molecule activators of the human pregnane X receptor (PXR) signaling pathway (AID 720659; call rule not given here; also: 0% is about no effect)

C[C@@H]1[C@H](O)[C@@H](C)/C=C/C=C/C=C/C=C/C=C/C=C/C=C/[C@H](O[C@@H]2O[C@H](C)[C@@H](O)[C@H](N)[C@@H]2O)C[C@@H]2O[C@](O)(C[C@@H](O)C[C@@H](O)[C@H](O)CC[C@@H](O)C[C@@H](O)CC(=O)O[C@H]1C)C[C@H](O)[C@H]2C(=O)O
inactive: Potency (CP250) | Potency (CP252) | Potency (CP256) | Potency (CP260) | Potency (CP262) | Potency (CP265) | Potency (CP266) | Potency (CP268) | Potency (CP269) | Potency (CP286) | Potency (CP291) | Potency (CP297) | Potency (CP305) | Potency (CP315) | Potency (CP325) | Potency (CP329) | Potency (DIV14) | Potency (DIV30) | Potency (Dd2) | Potency (ECU) | Potency (FAB9) | Potency (GB4) | Potency (HB3) | Potency (ICS) | Potency (JCK) | Potency (N140) | Potency (P93_24) | Potency (P94_40) | Potency (PAD) | Potency (PC15) | Potency (PC26) | Potency (PC49) | Potency (SC27B) | Potency (TAB109) | Potency (TAB113) | Potency (TAB165) | Potency (W2) | max response [1] -0.988% | outcome [2]
